Our source for the CPE inhibition values is PubChem BioAssay AID651640 (Broad Institute, 2012).

Screen size: about 350,000 compounds; about 6,000 (1.7%) were called active. Inconclusive results (about 5%) are left out. The entries come from a sample that favours actives as a whole. Values without a mark were called inactive. Rule as the data show it: active = CPE inhibition above about 20% (passing the limit was not always enough); inconclusive = no clear call, values can overlap the other calls; tested in BHK-21 cells.

A short description of the assay: protection of cells from dengue 2 killing – plate reader, single concentration, primary screen (AID 651640).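 Also: 0% = median of neutral control wells and 100% = median of positive control wells.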 As to conditions: DENV2-infected cells, cytopathic effect rescue, at 9.99 µM, stronger effect = higher value.
For `CCCCc1nc2cc(C(=O)N3CCCCC3CCO)ccc2o1` (stereo unspecified), the CPE inhibition is 6.93%. In the case of `CO[C@@H]1CN(C)C(=O)c2ccc(NC(=O)c3ccccn3)cc2OC[C@@H](C)N(C(=O)C2CCCCC2)C[C@H]1C` it was -2.92%; in that of `COCC(=O)N1CC(=O)N2[C@H](C1)[C@@H](c1ccc(C#Cc3cccc(OC)c3)cc1)[C@@H]2CO`, -1.66%. Consider `Cc1noc(C)c1NC(=O)Nc1cccc2c1O[C@H](CN(C)S(C)(=O)=O)[C@H](C)CN([C@H](C)CO)C2=O`, for which the CPE inhibition is 6.73%.

Consider `O=C(C[C@@H]1C=C[C@@H](NC(=O)c2ccccn2)[C@@H](CO)O1)NCc1cc(F)cc(F)c1`, for which the CPE inhibition is -1.09%.

For `C[C@H]1CN([C@@H](C)CO)S(=O)(=O)c2ccc(-c3ccncc3)cc2O[C@H]1CN(C)S(C)(=O)=O`, the CPE inhibition was 8.89%.

With `C[C@@H]1CCCCO[C@@H](CN(C)C(=O)NC2CCCCC2)[C@@H](C)CN([C@H](C)CO)C(=O)c2cc(NC(=O)CCC(F)(F)F)ccc2O1`, the CPE inhibition is -1.91%. On to `C[C@@H]1CCCCO[C@@H](CN(C)C(=O)NC2CCCCC2)[C@H](C)CN([C@@H](C)CO)C(=O)c2cc(NC(=O)Nc3ccc(F)cc3)ccc2O1`, for which the CPE inhibition is 24.1% (active). In the case of `CNC[C@@H]1OCCCC[C@H](C)Oc2ccc(NC(=O)Nc3ccc(OC)cc3)cc2C(=O)N([C@H](C)CO)C[C@@H]1C` it was 7.49%; in that of `Cc1ccc(S(=O)(=O)CCC(=O)OCC(=O)NCCc2ccc(S(N)(=O)=O)cc2)cc1`, 2.48%; in that of `Cc1ccc(S(=O)(=O)Nc2ccc3c(c2)C(=O)N([C@@H](C)CO)C[C@@H](C)[C@H](CN(C)Cc2ccc4c(c2)OCO4)OCCCC[C@@H](C)O3)cc1`, -8.37%.

Consider `O=C(OCC(=O)N1CCOCC1)c1ccc(N2CCOCC2)c([N+](=O)[O-])c1`, for which the CPE inhibition was 2.84%. Then `COc1ccc(/C(C)=N/NC(=O)CCC(=O)Nc2ccc(Cl)cc2Cl)c(OC)c1`, with -1.9%. Then `C[C@@H]1CN([C@@H](C)CO)C(=O)c2cc(NC(=O)Nc3cccc4ccccc34)ccc2O[C@@H](C)CCCCO[C@@H]1CN(C)S(=O)(=O)c1ccc(Cl)cc1`, with -12.5%; and `COc1ccc(S(=O)(=O)Nc2ccc3c(c2)CC(=O)N([C@H](C)CO)C[C@@H](C)[C@H](CN(C)S(=O)(=O)c2c(C)noc2C)O3)cc1`, with -6.33%. Then `O=C(COc1ccc2c3c(c(=O)oc2c1)CCC3)NC1CCCCC1`, with 2.16%; and `C[C@@H]1CN([C@@H](C)CO)C(=O)Cc2cc(NC(=O)Cc3ccccc3)ccc2O[C@@H]1CN(C)C(=O)Nc1ccc2c(c1)OCO2`, with -7.53%; and `C[C@H](CO)N1C[C@H](C)[C@@H](CN(C)S(=O)(=O)c2cn(C)cn2)OCCCC[C@H](C)Oc2ccc(NC(=O)Cc3ccccc3)cc2C1=O`, with 123% (active). Take `COc1ccccc1CC1(C)C(=O)Nc2ccc(OC(F)(F)F)cc21` (stereo unspecified): the CPE inhibition is 0.818%. With `C[C@@H]1CCCCO[C@@H](CN(C)S(=O)(=O)c2ccccc2)[C@@H](C)CN([C@@H](C)CO)C(=O)c2cc(NS(=O)(=O)c3cn(C)cn3)ccc2O1`, the CPE inhibition was -3.06%. Then `CO[C@H]1CN(C)C(=O)c2ccc(NS(=O)(=O)c3cn(C)cn3)cc2OC[C@H](C)N(C)C[C@H]1C`, with -10.1%. Then `O=C(NCCCN1CCCCC1)C1CC(=O)N(CCc2ccccc2)C1` (stereo unspecified), with 4.06%. Then `N#C[C@@H]1[C@@H](c2ccc(C3=CCCC3)cc2)[C@@H](CO)N1C(=O)C1CCCC1`, with -3.68%; and `CO[C@H]1CN(C)C(=O)c2cc(NC(=O)c3cnccn3)ccc2OC[C@H](C)N(C(=O)C2CC2)C[C@H]1C`, with 7.36%; and `CN1c2ccc(Br)cc2[C@@H]2[C@@H](CCN2C(=O)C2CCCC2)[C@H]1CO`, with 99.1% (active).

On to `CO[C@H]1CN(C)C(=O)c2ccc(NC(C)=O)cc2OC[C@@H](C)N(C(=O)c2ccccn2)C[C@@H]1C`, for which the CPE inhibition is -11.8%.

For `COc1ccc2c3c(n(C)c2c1)[C@@H](CO)N(C(=O)Nc1ccc(F)cc1)CC31CN(C(=O)NC(C)C)C1`, the CPE inhibition is -3.42%. Then `C[C@@H]1CN([C@H](C)CO)C(=O)c2cc(NC(=O)c3ccncc3)ccc2O[C@H]1CN(C)Cc1ccc(Oc2ccccc2)cc1`, with -0.0445%; and `C[C@H]1CN([C@@H](C)CO)C(=O)c2ccccc2-c2ccccc2CO[C@H]1CN(C)S(=O)(=O)c1ccccc1C#N`, with -1.68%.

As for `CCC(CO)Oc1cc(NC(=O)c2cccc3ccccc23)c2ncn(C(C)C)c2c1` (stereo unspecified), the CPE inhibition is -11.1%.

For the compound `CC(Oc1cccc(Cl)c1)C(=O)Nc1ccc(S(=O)(=O)Nc2ncccn2)cc1` (stereo unspecified), the CPE inhibition was 2.3%. For `CN(C)C(=O)C[C@@H]1C[C@@H]2c3cc(NC(=O)NC4CCCCC4)ccc3O[C@@H]2[C@H](CO)O1`, the CPE inhibition is -9.26%. On to `c1ccc(-c2ccc(OCCN3CCOCC3)cc2)cc1`, for which the CPE inhibition is 27.1% (active). Consider `COc1ccc(NC(=O)Nc2ccc3c(c2)C(=O)N([C@@H](C)CO)C[C@@H](C)[C@@H](CN(C)Cc2ccncc2)OCCCC[C@@H](C)O3)cc1`, for which the CPE inhibition is -9.1%.

For `O=C(C[C@H]1CC[C@H](NC(=O)Nc2ccc(C(F)(F)F)cc2)[C@H](CO)O1)NCCN1CCCC1`, the CPE inhibition is 1.56%. With `C[C@H]1CN([C@@H](C)CO)C(=O)Cc2cc(NC(=O)CCCCCC(=O)Nc3ccccc3N)ccc2O[C@@H]1CN(C)Cc1ccncc1`, the CPE inhibition is -3.1%. Regarding `Cc1ccc(-c2cc(=O)c3ccc(F)cc3[nH]2)cc1`, the CPE inhibition is 25% (active). Consider `C[C@@H]1CN([C@@H](C)CO)C(=O)c2cc(NC(=O)Nc3cccc4ccccc34)ccc2O[C@H]1CN(C)Cc1ccc(Oc2ccccc2)cc1`, for which the CPE inhibition was 29.3% (active). As for `Cc1cc(C(=O)CCC(=O)NNC(=O)c2ccccc2O)c(C)s1`, the CPE inhibition is -2.6%. Take `COc1ccc(CN2[C@@H](CC(=O)O)c3cc(F)ccc3S2(=O)=O)cc1`: the CPE inhibition is -4.72%. As to `COc1cccc(S(=O)(=O)N2C[C@@H](O)COC[C@H]3O[C@H](CC(=O)N4CCCCC4)CC[C@@H]32)c1`, the CPE inhibition was -9.51%. In the case of `CO[C@@H]1CN(C)C(=O)c2cc(NC(=O)C3CC3)ccc2OC[C@@H](C)N(Cc2ccc(F)cc2)C[C@@H]1C`, the CPE inhibition was 3.49%. Consider `O=c1[nH]c(-c2ccccc2)cn1C1CCN(Cc2ccc(-c3nc4ccc(F)cc4nc3-c3ccccc3)cc2)CC1`, for which the CPE inhibition is 33.2% (active). `CCC(=O)N1CC2(C1)[C@H](c1ccccc1)[C@@H](CO)N2C(=O)c1ccccc1`: the CPE inhibition was -0.875%. Then `Cc1noc(C)c1NC(=O)N(C)C[C@@H]1OCCCC[C@H](C)Oc2ccc(NC(=O)NC3CCCCC3)cc2C(=O)N([C@H](C)CO)C[C@@H]1C`, with -0.006%; and `C[C@@H]1CN([C@H](C)CO)S(=O)(=O)c2ccc(C3=CCCC3)cc2O[C@H]1CN(C)C(=O)Nc1ccc2c(c1)OCO2`, with 21.4% (active); and `O=C(C[C@@H]1C[C@@H]2c3cc(NC(=O)NC4CCCC4)ccc3O[C@@H]2[C@H](CO)O1)NCC(F)(F)F`, with 7.08%. In the case of `O=C(c1ccncc1)N1CC[C@@H]2[C@H]1c1cc(Br)ccc1N[C@@H]2CO` it was -10.3%; in that of `CCN(CC(=O)Nc1ccc(C)c(S(=O)(=O)N(C)C)c1)Cc1ccccc1`, 7.9%; in that of `COCC(=O)N(C)C[C@H]1Oc2ncc(-c3ccc(C)cc3)cc2C(=O)N([C@@H](C)CO)C[C@@H]1C`, 14.3%. Then `COC(=O)[C@]1(Cc2ccccc2)NC=C(C(=O)c2ccccc2)[C@@H]1c1cccc(OC)c1`, with -11.9%.

In the case of `C[C@H]1CN([C@@H](C)CO)C(=O)c2cccc(NC(=O)c3ccncc3)c2O[C@@H]1CN(C)C`, the CPE inhibition is -3.46%.

With `CCCNC(=O)N1[C@@H]2CN(C)c3ccccc3[C@@H]2[C@@H]1CO`, the CPE inhibition was -0.141%. Then `Cc1ccc(-c2ccc(CN3C(C(C)C)C(=O)N(Cc4cn(CCC5OCCO5)nn4)CCS3(=O)=O)cc2)cc1` (stereo unspecified), with 6.07%; and `Cc1cc(C(=O)NNC(=O)c2ccccc2O)c(C)o1`, with -2.62%. Take `C[C@@H]1CN([C@H](C)CO)C(=O)Cc2cc(NC(=O)Nc3cccc4ccccc34)ccc2O[C@@H]1CN(C)Cc1ccc(C(=O)O)cc1`: the CPE inhibition was -18.4%. On to `CN1CCN(CC(=O)Nc2cccc([N+](=O)[O-])c2)CC1`, for which the CPE inhibition is -4.21%. On to `C[C@@H]1CN([C@@H](C)CO)C(=O)c2cc(NC(=O)Nc3ccc(C(F)(F)F)cc3)ccc2O[C@@H]1CN(C)Cc1ccncc1`, for which the CPE inhibition was 31.1% (active).

Consider `CCN1C(=S)N[C@@H](CCc2ccccc2)[C@H](C(=O)OC)[C@H]1C`, for which the CPE inhibition is 65.7% (active).

In the case of `O=C(NC1CCCCC1)C1CC(=O)N(CCc2ccccc2)C1` (stereo unspecified), the CPE inhibition was -1.18%. Then `C[C@@H]1CN([C@@H](C)CO)C(=O)c2cccc(NC(=O)c3ccc(-c4nccs4)cc3)c2O[C@H]1CN(C)Cc1ccc(Cl)c(Cl)c1`, with -8.98%; and `CC=Cc1ccc2n(c1=O)C[C@@H]1[C@@H](CO)[C@H](C(=O)NC3CCCC3)[C@H]2N1C(=O)c1cnccn1` (mixture of isomers), with 2.52%; and `CCNC(=O)Nc1ccc2c(c1)C(=O)N(C)[C@@H]1CC[C@@H](CC(=O)NCCOC)O[C@@H]1CO2`, with -6.67%. In the case of `CCCC/C=C/c1cccc2nncn12` it was 28.7% (active); in that of `CCC(=O)N1CC2(C1)CN(Cc1cc(F)ccc1F)[C@@H](CO)c1[nH]c3cc(OC)ccc3c12`, 47.6% (active). Then `Cc1ccccc1S(=O)(=O)N1CC(=O)N2[C@H](CO)[C@H](c3ccc(C#CC4CC4)cc3)[C@@H]2C1`, with 5.14%.
